Experimental data as given in PubChem BioAssay AID602127 (Broad Institute, 2011).
Measured potencies and affinities stand elsewhere. Calls of active or inactive are those of the source.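 Rule for the calls: active = every repeat test judged active, meaning a falling signal with potency within twice the top valid dose; inconclusive = repeat tests disagree on the call; inactive = every repeat test inactive, including signal moving upward.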

biological target: Cyclin-dependent kinase 2 (Homo sapiens) (UniProt P24941); assay: inhibition of human CDK2/cyclin A – biochemical, cherry-picked samples, selectivity assay for Dyrk1A inhibitor project, dose response (AID 602127); conditions: ADP-Glo luminescence, 60 min; series mostly up to 10 µM; activity change, negative = inhibition: at the top concentration

Activity change, negative = inhibition, inactive:
Cc1cc(NCCCn2ccnc2)n2ncc(-c3ccc(Cl)cc3)c2n1 -12.4%
Fc1cccc(Nc2nc(-c3ccncc3)nc3ccccc23)c1 -2.19%
Clc1ccc(CNc2nccc(-c3ccc4c(c3)OCCO4)n2)cc1Cl 2.63%
CC(Nc1nc(-c2cccnc2)nc2ccccc12)c1ccc(F)cc1 (stereo not given) -15.5%
c1cncc(CNc2cc(-c3ccc4c(c3)OCO4)ncn2)c1 -0.949%
O=C(CSc1nnnn1-c1ccc(O)cc1)Nc1ccc(N2CCOCC2)c(Cl)c1 -8.88%
Cc1nc(NC(=O)c2ccccc2)sc1-c1csc(NCc2ccco2)n1 -9.08%
COc1cccc(-c2sc3ccccc3c2-c2ccc(OCCN3CCCC3)cc2)c1 1.27%
CN(C)S(=O)(=O)c1ccc(Cl)c(C(=O)Nc2cccc3ncccc23)c1 -12.6%
Cc1ccc(CNc2ncnc3ccc(-c4ccoc4C)cc23)o1 15.1%
O=C(Nc1nc(-c2ccc3c(c2)OCCO3)cs1)c1ccco1 1.2%
Clc1ccc(CNc2cc(-c3ccc4c(c3)OCO4)ncn2)cc1 -8.27%
CCCC(=O)Nc1nc(-c2ccc3c(c2)OCCO3)cs1 -16.7%
COc1ccc2c(c1)CCc1c-2n[nH]c1C(=O)O 4.31%
Cc1nc(CN(C)c2ncnc3ccc(-c4ccc5c(c4)OCO5)cc23)cs1 -13.5%
COc1ccc(-c2cc(NCCc3ccncc3)n3ncnc3n2)cc1 -20.4%
COc1cccc(Nc2ncnc3ccccc23)c1 -17.9%
COc1ccc(-c2[nH]ncc2-c2ccc3c(c2)OCCO3)c(O)c1 5.43%
FC(F)(F)c1cccc(Nc2nccc(-c3ccc4c(c3)OCO4)n2)c1 7.47%
c1cncc(-c2nc(NCc3ccco3)c3ccccc3n2)c1 -17.4%
N#Cc1c(C(F)(F)F)cc(-c2cccc(Cl)c2)[nH]c1=O 1.81%
COc1ccc2c(Cl)c(C(=O)NCc3ccco3)sc2c1 -7.68%
Brc1cc(Br)cc(CNc2nccc(-c3ccc4c(c3)OCO4)n2)c1 -3.23%
O=C(Nc1nc(-c2ccncc2)cs1)c1ccco1 1.59%
CN(Cc1nccs1)c1ncnc2ccc(-c3ccc4c(c3)OCO4)cc12 -3%
NC(=O)c1c(NC(=O)c2ccc(N3C(=O)CCC3=O)cc2)sc2c1CCCC2 -15.9%
CCN1CCN(Cc2ccc(NC(=O)c3ccc(C)c(/C=C/c4cnc(Nc5cc(N6CCNCC6)nc(C)n5)cn4)c3)cc2C(F)(F)F)CC1 -2.61%
Cc1ccnc(NC(=O)c2cccc(S(=O)(=O)N3CCN(c4ccccc4)CC3)c2)c1 -4.96%
c1cncc(CNc2ccnc(-c3ccc4[nH]ncc4c3)n2)c1 -3.74%
CC(=O)Nc1ccc(SCc2ncc(-c3ccccc3)o2)cc1 -20.5%
